# Test results published in PubChem BioAssay (Tox21).
# Where “and” joins values, the source holds several entries; their conditions need not be identical. Equal entries are not always repeated. Results filed as inconclusive are left out. Where a call stands in place of a potency, no number is given. Some structures have more than one record in an assay (separate samples or runs), and their calls can disagree. Calls of active or inactive are those of the source. Unless noted, calls follow the shape of the dose curve; as a rule, active = well fitted curve in the direction sought with a large enough effect in the repeat runs; inconclusive = weak or mixed curves; inactive = no such curve, though single readings can be large; an effect the other way counts as inactive or inconclusive.
# Experiments:
# [1] = target: Thyrotropin receptor (Homo sapiens) (UniProt P16473); assay: qHTS assay to identify small molecule antagonists of the thyroid stimulating hormone receptor (TSHR) signaling pathway (AID 1259385; calls by dose curve; also: nearly all actives have a fitted effect of over 20% in size)
# Thyrotropin receptor (Homo sapiens), sequence (P16473 whole entry, looked up): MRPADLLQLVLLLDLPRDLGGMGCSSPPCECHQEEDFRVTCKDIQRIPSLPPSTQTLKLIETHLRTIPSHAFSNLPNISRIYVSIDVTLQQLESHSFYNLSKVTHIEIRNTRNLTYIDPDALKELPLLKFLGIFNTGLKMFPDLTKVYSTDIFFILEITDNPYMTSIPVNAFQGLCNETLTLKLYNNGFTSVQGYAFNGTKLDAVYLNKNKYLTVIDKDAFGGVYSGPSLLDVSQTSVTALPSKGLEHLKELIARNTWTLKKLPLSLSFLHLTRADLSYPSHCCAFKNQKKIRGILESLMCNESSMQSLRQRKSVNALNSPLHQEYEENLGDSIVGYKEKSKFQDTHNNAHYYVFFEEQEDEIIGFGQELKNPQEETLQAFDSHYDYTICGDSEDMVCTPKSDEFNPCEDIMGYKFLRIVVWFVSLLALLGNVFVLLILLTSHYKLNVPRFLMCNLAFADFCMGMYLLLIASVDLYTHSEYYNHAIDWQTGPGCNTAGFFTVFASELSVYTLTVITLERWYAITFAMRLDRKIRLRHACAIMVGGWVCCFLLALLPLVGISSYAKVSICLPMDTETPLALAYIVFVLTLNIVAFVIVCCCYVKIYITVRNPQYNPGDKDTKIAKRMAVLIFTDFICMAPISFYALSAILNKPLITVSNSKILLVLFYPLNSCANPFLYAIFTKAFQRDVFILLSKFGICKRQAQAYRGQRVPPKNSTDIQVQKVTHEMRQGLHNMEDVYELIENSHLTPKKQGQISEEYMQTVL
# Method in brief: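 Antagonist mode: compound-treated TSHR-expressing HEK293 cells were stimulated with 1.5 ng/mL TSH (final) in presence of Ro20-1724 for 30 min at RT. HTRF cAMP detection after 1 h; each compound tested at 15 concentrations, triplicate.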
# [2] = qHTS assay to identify small molecule agonists of the estrogen receptor alpha (ER-alpha) signaling pathway in the presence of an antagonist - cell viability counter screen (AID 1259386);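 also: cells exposed to compounds for 22 h at 37 °C before the viability read; nearly all actives have a fitted effect of over 30% in size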; also: potency is read from the fitted curve at half-maximal effect
# Method in brief: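 Viability counter screen using VM7Luc4E2 (full-length ER-alpha, four ERE-luciferase). The cells were treated with compounds alongside ICI-182,780 10.0nM for 22hr, and live-cell protease fluorescence was quantified with CellTiter-Fluor.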
# [3] = qHTS assay to identify small molecule antagonists of the progesterone receptor (PR) signaling pathway - cell viability counter screen (AID 1346798); also: nearly all actives have a fitted effect of over 50% in size; also: potency is read from the fitted curve at half-maximal effect
# Method in brief: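 Counter screen for cytotoxicity: viability of PR-UAS-bla HEK293T cells was measured with CellTiter-Glo luminescence following 16 hr compound exposure in the presence of R5020.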
# [4] = qHTS assay to identify small molecule agonists of the progesterone receptor (PR) signaling pathway - cell viability counter screen (AID 1346799; calls by dose curve; also: nearly all actives have a fitted effect of over 45% in size; also: potency is read from the fitted curve at half-maximal effect)
# Method in brief: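 Cells (PR-UAS-bla HEK293T) are plated at 3,000/well in 2% charcoal-stripped FBS medium, rested 6 hr, dosed and incubated 16 hr at 37C. CellTiter-Glo is then added and luminescence measured after 30 min at room temperature.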
# [5] = qHTS assay to identify small molecule antagonists of the TGF-beta/Smad signaling pathway - cell viability counter screen (AID 1346824); also: nearly all actives have a fitted effect of over 50% in size
# Method in brief: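 Cytotoxicity counter-screen run in the same wells as the beta-lactamase Smad reporter read: CellTiter-Glo luminescence after 30 min at room temperature. HEK 293T SBE-bla cells had 5 hr compound exposure at 37 C with TGF-beta1 (0.25 ng/mL stock).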
# [6] = qHTS assay to identify small molecule agonists of the TGF-beta/Smad signaling pathway - cell viability counter screen (AID 1346829); also: top concentration of the series differs between compounds; nearly all actives have a fitted effect of over 45% in size
# Method in brief: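 Tox21 qHTS format: SBE-bla HEK 293T cells treated with DMSO-dissolved compounds for 5 hr; CellTiter-Glo luminescence after 30 min at room temperature.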
# [7] = qHTS assay to identify small molecule agonists of the TGF-beta/Smad signaling pathway (AID 1346859; active = well fitted activation curve with a large enough effect in the signal ratio in the repeat runs, not every such curve was filed as active; the % refers to the signal ratio; also: series mostly up to about 77 µM)
# Method in brief: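 Reporter line: HEK 293T with stably integrated SBE-controlled beta-lactamase. Compound exposure lasts 5 hr at 37 C and 5% CO2; substrate loading follows for 2 hr at room temperature, with emission read at 460 and 530 nm.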
# [8] = target: Thyrotropin-releasing hormone receptor (Homo sapiens) (UniProt P34981); assay: qHTS assay to identify small molecule antagonists of the thyrotropin-releasing hormone receptor (TRHR) signaling pathway (AID 1346877; active = well fitted inhibition curve with a large enough effect in the repeat runs, not every such curve was filed as active; also: series mostly up to about 51 µM)
# Thyrotropin-releasing hormone receptor (Homo sapiens), sequence (P34981 whole entry, looked up): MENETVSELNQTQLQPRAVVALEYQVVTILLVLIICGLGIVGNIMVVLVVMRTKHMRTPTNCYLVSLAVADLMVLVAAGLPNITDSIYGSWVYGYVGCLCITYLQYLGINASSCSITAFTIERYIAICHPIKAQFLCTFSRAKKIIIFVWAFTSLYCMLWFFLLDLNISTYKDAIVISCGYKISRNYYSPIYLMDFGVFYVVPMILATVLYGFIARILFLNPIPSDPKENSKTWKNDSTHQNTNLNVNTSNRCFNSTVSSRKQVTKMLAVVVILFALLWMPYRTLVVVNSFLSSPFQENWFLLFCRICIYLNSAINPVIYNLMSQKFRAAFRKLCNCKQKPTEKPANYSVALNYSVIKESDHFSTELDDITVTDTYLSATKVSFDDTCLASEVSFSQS
# Method in brief: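 Following an 18 h incubation at 37 °C and a 2 h calcium dye load, TRHR-HEK293 cells were exposed to compound (5 min, room temperature) and challenged with TRH, 1 nM final.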
# [9] = target: Thyrotropin-releasing hormone receptor (Homo sapiens) (UniProt P34981); assay: qHTS assay to identify small molecule agonists of the thyrotropin-releasing hormone receptor (TRHR) signaling pathway (AID 1346891; calls by dose curve;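 also: HEK293 cells expressing TRHR with calcium dye readout; series mostly up to about 58 µM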)
# Method in brief: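 Cells: TRHR-Hek293, seeded and incubated 18 h. Dye loading: 2 h at 37 °C. Compound added from DMSO stock by pin tool. Read-out: kinetic calcium fluorescence over 3 min.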
# [10] = Human pregnane X receptor (PXR) small molecule agonists, qHTS cell viability counter screen (AID 1346977); also: nearly all actives have a fitted effect of over 50% in size
# Method in brief: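 Cytotoxicity counter screen run in the same wells as the PXR luciferase assay, using PXR-Luc HepG2 cells in charcoal-stripped serum medium. Viability: CellTiter-Fluor fluorescence after 24hr compound treatment.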
# [11] = Caspase-3/7 induction in HepG2 cells by small molecules, qHTS assay (AID 1346978); also: nearly all actives have a fitted effect of over 15% in size; also: potency is read from the fitted curve at half-maximal effect
# Method in brief: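 Caspase-3/7 induction was measured by Caspase-Glo 3/7 luminescence (30 min, room temperature) after a 17 hr compound exposure of wild-type HepG2 cells seeded at 2,000 per well and pre-incubated 5 hr.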
# [12] = Caspase-3/7 induction in CHO-K1 cells by small molecules, qHTS cell viability counter screen (AID 1346979); also: nearly all actives have a fitted effect of over 35% in size; also: potency is read from the fitted curve at half-maximal effect
# Method in brief: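 Cytotoxicity counter screen run in parallel with the caspase-3/7 assay: CHO-K1 cells, 16hr compound treatment at 37C, then CellTiter-Fluor for 1hr before fluorescence reading.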
# [13] = Caspase-3/7 induction in CHO-K1 cells by small molecules, qHTS assay (AID 1346980); also: nearly all actives have a fitted effect of over 15% in size
# Method in brief: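 Luminescent Caspase-Glo 3/7 read (30min, room temperature) quantified apoptosis induction. Cells were wild-type CHO-K1, treated with compound for 17hr at 37 C and 5% CO2.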
# [14] = Caspase-3/7 induction in HepG2 cells by small molecules, qHTS cell viability counter screen (AID 1346981); also: nearly all actives have a fitted effect of over 30% in size; also: potency is read from the fitted curve at half-maximal effect
# Method in brief: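 Viability determined by CellTiter-Fluor fluorescence in HepG2 wells also used for the luminescent Caspase-Glo 3/7 read. Compounds were present for 16 hr at 37 C, 5% CO2 before reagent addition.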
# [15] = target: Nuclear receptor subfamily 1 group I member 2 (Homo sapiens) (UniProt O75469); assay: Human pregnane X receptor (PXR) small molecule agonists, qHTS assay (AID 1346982); also: nearly all actives have a fitted effect of over 35% in size; also: potency is read from the fitted curve at half-maximal effect
# Nuclear receptor subfamily 1 group I member 2 (Homo sapiens), sequence (O75469 whole entry, looked up): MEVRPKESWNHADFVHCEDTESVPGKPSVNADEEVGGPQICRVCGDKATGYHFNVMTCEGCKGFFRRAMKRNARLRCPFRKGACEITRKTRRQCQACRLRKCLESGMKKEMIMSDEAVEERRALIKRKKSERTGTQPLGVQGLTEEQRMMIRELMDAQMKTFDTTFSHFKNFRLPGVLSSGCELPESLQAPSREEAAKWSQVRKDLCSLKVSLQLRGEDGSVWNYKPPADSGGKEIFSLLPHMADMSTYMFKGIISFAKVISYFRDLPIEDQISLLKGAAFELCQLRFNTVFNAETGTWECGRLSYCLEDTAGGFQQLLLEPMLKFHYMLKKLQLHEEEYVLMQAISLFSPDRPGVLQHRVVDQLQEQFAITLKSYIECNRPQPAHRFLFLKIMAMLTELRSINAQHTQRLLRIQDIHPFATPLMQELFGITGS
# Method in brief: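 Compound-induced hPXR transactivation of a CYP3A4 luciferase reporter was scored in HepG2 PXR-Luc cells over 24 hr at 37 C, 5% CO2, by luminescence.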
# [16] = target: Progesterone receptor (Homo sapiens) (UniProt P06401); assay: qHTS assay to identify small molecule agonists of the progesterone receptor (PR) signaling pathway (AID 1346784; calls by dose curve; also: nearly all actives have a fitted effect of over 30% in size)
# Progesterone receptor (Homo sapiens), sequence (P06401 whole entry, looked up): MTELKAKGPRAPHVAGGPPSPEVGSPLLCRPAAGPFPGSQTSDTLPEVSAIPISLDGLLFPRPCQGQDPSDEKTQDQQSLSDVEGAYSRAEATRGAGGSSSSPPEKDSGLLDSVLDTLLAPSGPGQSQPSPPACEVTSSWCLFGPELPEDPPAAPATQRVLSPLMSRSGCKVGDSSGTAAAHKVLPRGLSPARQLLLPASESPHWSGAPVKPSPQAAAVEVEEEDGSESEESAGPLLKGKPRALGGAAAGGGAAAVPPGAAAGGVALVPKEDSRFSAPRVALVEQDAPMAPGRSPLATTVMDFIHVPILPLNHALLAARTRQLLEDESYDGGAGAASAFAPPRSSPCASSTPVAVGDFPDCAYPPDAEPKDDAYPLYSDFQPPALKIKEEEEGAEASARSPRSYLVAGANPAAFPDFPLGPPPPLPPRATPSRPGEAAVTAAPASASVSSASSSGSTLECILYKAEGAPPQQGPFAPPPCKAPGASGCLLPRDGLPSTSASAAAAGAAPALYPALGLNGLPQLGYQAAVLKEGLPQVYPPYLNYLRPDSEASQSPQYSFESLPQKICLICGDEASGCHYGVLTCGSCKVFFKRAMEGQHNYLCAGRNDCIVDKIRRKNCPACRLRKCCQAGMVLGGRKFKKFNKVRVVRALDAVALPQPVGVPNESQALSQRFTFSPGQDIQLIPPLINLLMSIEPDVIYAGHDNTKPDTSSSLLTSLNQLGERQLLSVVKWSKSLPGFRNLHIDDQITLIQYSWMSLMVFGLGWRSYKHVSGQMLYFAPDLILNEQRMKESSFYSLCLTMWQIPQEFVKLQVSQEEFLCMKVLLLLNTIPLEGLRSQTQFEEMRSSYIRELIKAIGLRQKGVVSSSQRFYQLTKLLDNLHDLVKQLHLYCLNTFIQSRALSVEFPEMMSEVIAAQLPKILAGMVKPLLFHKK
# Method in brief: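 Cells (PR-UAS-bla HEK 293T, GripTite) were plated in assay medium containing 2% charcoal-stripped FBS and incubated 6 hr. Test compounds in DMSO were added for 16 hr at 37C. FRET substrate was then loaded for 2 hr at room temperature before fluorescence reading.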
# [17] = target: Progesterone receptor (Homo sapiens) (UniProt P06401); assay: qHTS assay to identify small molecule antagonists of the progesterone receptor (PR) signaling pathway (AID 1346795; active = well fitted inhibition curve with a large enough effect in the signal ratio in the repeat runs, not every such curve was filed as active; the % refers to the signal ratio)
# Method in brief: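 Antagonist mode: compounds tested against 1 nM (final) promegestone stimulation in HEK293T cells expressing PR-UAS-bla reporter, 16 hr at 37C, 5% CO2; beta-lactamase activity detected via B/G FRET substrate after 2 hr at room temperature.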
# [18] = target: Nuclear receptor subfamily 1 group I member 2 (Rattus norvegicus) (UniProt Q9R1A7); assay: Rat pregnane X receptor (rPXR) activation by small molecules, qHTS assay (AID 1346983); details: rPXR luciferase reporter cells, One-Glo luminescence, 24 h; max activation: stronger effect = higher value; also: nearly all actives have a fitted effect of over 20% in size
# Nuclear receptor subfamily 1 group I member 2 (Rattus norvegicus), sequence (Q9R1A7 whole entry, looked up): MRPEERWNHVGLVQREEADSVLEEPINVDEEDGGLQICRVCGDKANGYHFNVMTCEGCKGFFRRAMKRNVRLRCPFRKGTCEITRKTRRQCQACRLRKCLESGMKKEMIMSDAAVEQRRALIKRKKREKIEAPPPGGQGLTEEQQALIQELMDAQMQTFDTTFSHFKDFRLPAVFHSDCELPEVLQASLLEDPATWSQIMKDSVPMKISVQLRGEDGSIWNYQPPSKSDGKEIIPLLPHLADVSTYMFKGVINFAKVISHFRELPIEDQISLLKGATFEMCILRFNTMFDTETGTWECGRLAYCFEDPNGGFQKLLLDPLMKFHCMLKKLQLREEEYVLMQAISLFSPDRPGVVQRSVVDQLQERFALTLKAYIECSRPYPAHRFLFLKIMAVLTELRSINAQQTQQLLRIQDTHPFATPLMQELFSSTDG
# Method in brief: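 Luminescent readout (One-Glo luciferase, 30 min room temperature) followed 24 hr compound treatment at 37 C of rPXR cells plated 2,000 per well and preincubated 5hr; qHTS format with compounds delivered in DMSO.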
# [19] = target: Nuclear receptor subfamily 1 group I member 2 (Homo sapiens) (UniProt O75469); assay: CYP3A4 induction through human pregnane X receptor (PXR) by small molecules, qHTS assay (AID 1346984); also: nearly all actives have a fitted effect of over 40% in size
# Method in brief: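 Readings come from a luciferase reporter: DPX-2 cells, which are HepG2 cotransfected with PXR and a CYP3A4-promoter construct, were exposed to test compounds for 24 h at 37C before One-Glo detection.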
# [20] = target: Nuclear receptor subfamily 1 group I member 2 (Homo sapiens) (UniProt O75469); assay: Human pregnane X receptor (PXR) activation by small molecules, qHTS assay (AID 1346985); also: nearly all actives have a fitted effect of over 40% in size
# Method in brief: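 DPX-2 cells (HepG2 co-transfected with a PXR response element and a CYP3A4-promoter luciferase construct) were seeded at 2,000 per well, rested 5 hr at 37C, then exposed to DMSO-dissolved compounds for 24 hr. Activation was read as luciferase luminescence.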
SMILES,Potency [1],Potency [2],Potency [3],Potency [4],Potency [5],Potency [6],outcome [7],Potency [8],Potency [9],Potency [10],Potency [11],Potency [12],Potency [13],Potency [14],Potency [15],Potency [16],Potency [17],max activation [18],Potency [19],Potency [20]
NNc1ccc(C(=O)O)cc1,inactive,inactive,inactive,inactive,inactive,inactive,inactive,inactive,inactive,inactive,inactive,inactive,inactive,inactive,43.9 nM (active) and 27.6 nM (active),–,–,–,–,–
COC(=O)C1=C(C)NC(C)=C(C(=O)OCCN(C)Cc2ccccc2)C1c1cccc([N+](=O)[O-])c1 (stereo unspecified),inactive,54.2 µM (active) and 18.8 µM (active),30.5 µM (active),30.5 µM (active),inactive,inactive,inactive,inactive,inactive,–,inactive,30.5 µM (active) and 26.6 µM (active),inactive,48.3 µM (active) and 26.6 µM (active),–,–,–,–,–,–
Nc1ccc(Nc2ccccc2)cc1,–,30.6 µM (active) and 19.3 µM (active),inactive,inactive,inactive,inactive,inactive,inactive,inactive,–,inactive,53.9 µM (active) and 43.3 µM (active) and 48.6 µM (active),inactive,–,24.1 µM (active) and 19.3 µM (active) and 34.4 µM (active),–,–,–,–,–
Nc1ccccc1N,–,49.7 µM (active),inactive,inactive,inactive,inactive,inactive,inactive,inactive,–,2.22 µM (active) and 9.41 µM (active),inactive and 47.2 µM (active),inactive,15 µM (active),1.76 µM (active) and 7.7 µM (active),inactive,–,–,–,–
CN(C)c1nc(N(C)C)nc(N(C)C)n1,inactive,inactive,inactive,inactive,–,inactive,inactive,inactive,inactive,inactive,inactive,inactive,inactive,–,–,–,–,–,–,–
O=CCCCC=O,–,inactive,inactive,inactive,inactive,inactive,inactive,inactive,inactive,inactive,inactive,inactive,inactive,inactive,inactive,–,inactive,4.17% (inactive),inactive,inactive
Cc1[nH]c(=O)c(C#N)cc1-c1ccncc1,inactive,inactive,inactive,2.73 µM (active) and inactive,inactive,inactive,inactive,inactive,inactive,–,inactive,inactive,inactive,inactive,1.37 µM (active),–,–,1.02% (inactive),inactive,inactive
